High-throughput results: PubChem BioAssay, several laboratories
NadD block: inhibitors of S. aureus NadD, primary screen, biochemical, colorimetric, uHTS | Nicotinate-nucleotide adenylyltransferase NadD (Staphylococcus aureus N315) | purified NadD enzyme, colorimetric absorbance read-out | inhibition, % at 20 µM | hit rate 0.78% among 360,000 | AID 602399, 2012; in the data active means inhibition above about 26%
DAGLB inhibitor: DAGLB lipase inhibitors, primary screen, biochemical, fluorescence, HTS | Diacylglycerol lipase-beta (Homo sapiens), Q8NCG7 | HEK293T DAGLB membrane lysate, EnzChek fluorogenic substrate | inhibition, % at 5.17 µM | hit rate 0.059% among 340,000; in the data active means inhibition above about 34%;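 further: 0% = enzyme with vehicle and 100% = wells lacking enzyme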
MsrA inh: bovine MsrA enzyme inhibitors, primary screen, biochemical, absorbance, HTS | AID 651718, 2012 | hit rate 0.75% among 360,000 | inhibition, % at 15.5 µM | Methionine sulfoxide reductase A (Bos taurus) | purified bovine MsrA, absorbance read-out; in the data active means inhibition above about 4.5%;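 further: 0% = vehicle wells with enzyme and 100% = reference inhibitor wells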
MsrA act: bovine MsrA enzyme activators, primary screen, biochemical, absorbance, HTS. Methionine sulfoxide reductase A (Bos taurus). purified bovine MsrA, absorbance read-out. activation, % at 10.6 µM. hit rate 0.3% among 360,000; in the data active means activation above about 7.5%;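 further: 0% = vehicle and 100% = reference activator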
DSG3 Ab inh: inhibitors of pemphigus antibody binding to DSG3, primary screen, biochemical, bead-based, flow cytometry, scFv-GFP; DSG3-coupled beads, scFv-anti-DSG3-GFP binding; stronger effect = lower value; binding (percent of control), % at 10 µM; hit rate 0.48% among 310,000; Desmoglein-3 (Homo sapiens), P32926; AID 588358, 2011;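 active means binding more than 3 SD below its plate's average and above zero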
Target sequence (P32926 whole entry, looked up): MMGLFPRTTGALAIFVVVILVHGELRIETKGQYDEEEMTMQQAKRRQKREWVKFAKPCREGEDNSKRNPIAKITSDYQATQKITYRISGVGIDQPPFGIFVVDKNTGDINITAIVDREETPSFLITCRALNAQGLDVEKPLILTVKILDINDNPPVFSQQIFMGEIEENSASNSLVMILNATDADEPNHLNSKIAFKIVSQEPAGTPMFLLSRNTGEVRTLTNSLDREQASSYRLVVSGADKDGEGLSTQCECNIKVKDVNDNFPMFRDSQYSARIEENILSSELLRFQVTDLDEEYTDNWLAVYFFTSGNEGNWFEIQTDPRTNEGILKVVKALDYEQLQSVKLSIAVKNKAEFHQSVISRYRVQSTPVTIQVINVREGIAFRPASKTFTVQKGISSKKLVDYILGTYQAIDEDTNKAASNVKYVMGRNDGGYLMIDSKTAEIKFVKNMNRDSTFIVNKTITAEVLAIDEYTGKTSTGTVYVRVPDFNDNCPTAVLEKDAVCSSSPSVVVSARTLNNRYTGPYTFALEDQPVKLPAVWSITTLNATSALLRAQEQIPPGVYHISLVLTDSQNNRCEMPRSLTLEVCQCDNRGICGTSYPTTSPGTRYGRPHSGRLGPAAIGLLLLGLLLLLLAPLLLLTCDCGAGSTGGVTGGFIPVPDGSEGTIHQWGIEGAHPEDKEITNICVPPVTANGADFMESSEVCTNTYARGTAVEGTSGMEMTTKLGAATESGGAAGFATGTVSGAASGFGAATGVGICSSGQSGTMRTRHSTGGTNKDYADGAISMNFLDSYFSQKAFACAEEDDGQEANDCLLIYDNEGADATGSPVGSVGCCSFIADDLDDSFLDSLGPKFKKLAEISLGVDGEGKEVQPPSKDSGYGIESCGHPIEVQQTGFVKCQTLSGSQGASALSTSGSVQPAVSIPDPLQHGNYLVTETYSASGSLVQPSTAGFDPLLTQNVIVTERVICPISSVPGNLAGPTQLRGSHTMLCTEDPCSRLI
rCAG binder: binders of r(CAG) RNA repeats, primary screen, biochemical, fluorescence; r(CAG) RNA repeat, TO-PRO-1 dye displacement fluorescence; inhibition, % at 3 µM; hit rate 1.3% among 370,000; AID 651821, 2012;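 active means inhibition above the plate cutoff, the mean of all test compounds on that plate plus 3 SD, cut at about 35% in these data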;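 further: 0% = DMSO alone and 100% = 100 µM mitoxantrone as full dye displacement; higher means more dye released from RNA so lower well fluorescence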
NadD inh conf: inhibitors of S. aureus NadD, confirmation, biochemical, colorimetric, single concentration; AID 624309, 2012; inhibition, % at 20 µM; hit rate 13% among 2,000; shares compounds with NadD block; purified S. aureus NadD, colorimetric enzyme assay; in the data active means inhibition mostly above about 42%, no sharp cut-off; inactive means mostly below about 42%
An asterisk follows results filed as active; nt = not tested or not shown. This is a sample that favours compounds with a hit; in the whole collection about 3.2% have one here.

SMILES	NadD block	DAGLB inhibitor	MsrA inh	MsrA act	DSG3 Ab inh	rCAG binder	NadD inh conf
COP(=O)(CC(=O)OC(C)(C)C)C(CC(C)C)NC(=O)OCc1ccccc1 (stereo not drawn)	nt	nt	nt	nt	nt	-1	nt
OCCCn1c(C2CCCN2c2nc(-c3ccc(Cl)cc3)cs2)nc2cc(Cl)c(N3CCCCC3)cc21 (stereo not drawn)	33*	0	1	-2	98	10	10
COc1cc(C#Cc2c(-c3cncn3C)n(C)c3ccc(-c4ccc(OC)c(OC)c4)cc23)cc(OC)c1	38*	1	2	-6	108	12	24
O=[N+]([O-])c1ccc(S(=O)(=O)Nc2nc3ccccc3nc2Nc2ccccc2)cc1	21	nt	0	-2	102	8	nt
C=CCc1c(C)[nH]c(=S)c(C#N)c1C	34*	0	1	-3	nt	6	24
CC(=O)NCC1(c2ccccc2)CCN(CCCC(=O)c2ccc(F)cc2)CC1	-5	0	0	-2	109	-1	nt
Nc1ccc2cccc(O)c2c1	41*	5	0	-8	64*	15	29
CC1CC(=Cc2ccc(N)cc2)C(=O)O1 (stereo not drawn)	0	0	3	-6	95	0	nt
CN(C)c1ccc(C(C(=O)NC2CCCCC2)N(Cc2ccco2)C(=O)c2snc(C(N)=O)c2N)cc1 (stereo not drawn)	5	7	0	-1	105	2	nt
COC(=O)[C@]12C[C@H](CC(=O)N3CCCCC3)C(=O)N(Cc3cccc4ccccc34)C1=C[C@H](C(C)C)O[C@@H]2C1CC1	nt	nt	nt	nt	nt	1	nt
COc1ccccc1-c1cc(C(=O)N/N=C/c2ccc(C)s2)c2ccccc2n1	32*	-2	4	-3	nt	8	16
Cc1oc2ccc(NS(=O)(=O)c3ccc(C(C)(C)C)cc3)cc2c1C(=O)Nc1ccccc1	33*	-1	0	-4	94	16	34
CC1(C)Cc2c(sc3c2c(=N)n(Cc2ccco2)c(=O)n3Cc2ccc(Cl)cc2)CO1	32*	-2	0	-3	117	4	20
COc1ccc(N=C2C(=Nc3ccc(OC)cc3)N(c3ccc(OC)cc3)C(=S)N2c2ccccc2)cc1	30*	2	1	-3	89	0	3
COC(=O)Cn1c(=NC(=O)c2cc(-c3cccs3)nc3ccccc23)sc2cc(S(N)(=O)=O)ccc21	31*	-1	3	-6	77	31	16
CCSc1nnc(NC(=O)/C=C/c2ccco2)s1	10	3	2	-8	101	6	nt
CC(C)CNS(=O)(=O)c1cc(C(=O)N2CC(C)OC(C)C2)c(Cl)cc1Cl (stereo not drawn)	-2	-1	0	-7	105	-5	nt
C[C@H]1CN([C@@H](C)CO)C(=O)c2cc(C#Cc3cccnc3)cnc2O[C@H]1CN(C)Cc1ccc(F)cc1	39*	-5	0	-4	104	4	16
Cc1ccc(-c2nn(-c3ccccc3)cc2/C=N/n2c(-c3ccncc3)n[nH]c2=S)cc1	39*	nt	-1	0	97	4	3
O=C(NC(=S)Nc1ccc(N2CCCC2)cc1)c1ccccc1[N+](=O)[O-]	33*	4	1	-6	100	9	6
COc1ccc(Cc2c(-c3ccco3)nc3ccc(Br)cn23)c(C)c1	59*	nt	-1	-8	nt	18	3
S=C(NNc1ccnc2cc(Cl)ccc12)Nc1ccc(Cl)cc1Cl	30*	-1	1	-3	96	22	6
